Hits are enriched below; roughly 4.7% of the tested compounds scored in any of these assays.
TRHR enhancer = allosterically enhances the human TRH receptor; 360,000 tested, 0.66% active; enhancement, % at 2 µM; TRHR cells, fluo-8 calcium fluorescence, EC20 TRH enhancement; P34981; in the data active = enhancement above about 30%; note: 0% is about no effect
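TRHR-expressing cells loaded with fluo-8 calcium dye were read kinetically (ex 480/em 530) during compound addition, then stimulated with an EC20 of TRH (10 nM final). Enhancement of the Gq-mediated intracellular calcium response was scored.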
TRHR ag = TRH receptor (human) agonism. P34981. TRHR cells, calcium flux fluo-8, FDSS agonist mode. activation, % at 2 µM. 360,000 tested, 0.18% active. AID 493084; note: 0% is about no effect
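Read-out: compound-evoked intracellular calcium rise in TRHR cells, fluo-8 dye, kinetic FDSS fluorescence at 1 s/cycle following a 10-cycle baseline. Cells cultured overnight before dye loading (30 min–1.5 h, RT).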
D1 antagonist = antagonists of human D1 dopamine receptor; P21728; HEK293 TREx D1 cells, calcium flux, dopamine EC80; stronger effect = lower value; activity change, negative = inhibition, % at 10 µM; 360,000 tested, 3.2% active; AID 504652; in the data active = activity change below about -30%; note: % is set by controls: 0 for no effect and ±100 for the full control effect
Target sequence (P21728 whole entry, looked up): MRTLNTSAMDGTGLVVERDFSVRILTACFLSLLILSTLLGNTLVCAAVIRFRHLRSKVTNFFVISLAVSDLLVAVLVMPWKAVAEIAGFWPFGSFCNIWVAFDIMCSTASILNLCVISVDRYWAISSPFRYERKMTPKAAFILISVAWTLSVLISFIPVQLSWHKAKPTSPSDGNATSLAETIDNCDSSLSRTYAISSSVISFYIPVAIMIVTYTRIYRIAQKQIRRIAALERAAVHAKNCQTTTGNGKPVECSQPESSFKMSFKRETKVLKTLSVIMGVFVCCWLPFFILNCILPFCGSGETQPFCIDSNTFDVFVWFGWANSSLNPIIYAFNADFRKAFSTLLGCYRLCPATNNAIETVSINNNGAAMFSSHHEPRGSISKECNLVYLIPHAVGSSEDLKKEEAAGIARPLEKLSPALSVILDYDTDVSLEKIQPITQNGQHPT
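HEK293 T-REx cells expressing inducible, force-coupled D1 receptor; no-wash Ca dye, 30–90 min RT. Cmpd → 180 s read at 1 Hz → EC80 DA → 180 s read.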
D1 potentiator = enhances dopamine response at the human D1 receptor. HEK293 TREx D1 cells, calcium flux, dopamine EC20 potentiation. potentiation, % at 10 µM. 360,000 tested, 0.036% active; in the data active = potentiation above about 30%; note: 0% is about no effect
D1 ag = activates the human D1 dopamine receptor | P21728 | HEK293 T-REx D1 cells, calcium flux, agonist mode | activation, % at 2 µM | 360,000 tested, 1% active; note: 0% is about no effect
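Inducible HEK293 T-REx D1 cells, force-coupled to calcium signalling, were plated at 4000 cells/well with tetracycline and held overnight at 30 C. After no-wash calcium dye loading, compound-evoked calcium rise over 180 s flagged agonists.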
Active calls of the source: *; . = no result shown; ! = repeats disagree. Cut-off read from the data, not from the text of the source, unless noted: active = activation above about 30%; inactive = the rest.

SMILES	TRHR enhancer	TRHR ag	D1 antagonist	D1 potentiator	D1 ag
Cc1ccc(Nc2cc(C)nc3c(C)cccc23)cc1	-3.0	-0.3	-32.6*	-12.2	-0.1
COc1ccc(-n2nc(C(=O)Nc3ccc(C(C)=O)cc3)nc2-c2ccccc2)cc1	-2.3	-0.1	19.7	-1.6	3.9
CC(=O)C(c1ccccc1)C(c1ccccc1)C(C)[N+](=O)[O-] (configuration not stated)	-3.0	-0.4	-11.3	0.0	-3.0
CC(OC(=O)Cn1[nH]c(=O)c2ccccc2c1=O)C(=O)Nc1ccc(F)cc1 (configuration not stated)	6.9	-0.3	-30.5*	-7.2	6.3
COc1ccc(CCNC(=O)CC2SC(=NCc3ccccc3OC)NC2=O)cc1 (configuration not stated)	-2.9	0.1	-8.9	0.1	-2.6
CCOc1ccc(CN2CCC(Cc3ccccc3)CC2)cc1	-3.3	0.0	-31.0*	-1.8	5.9
CCC1=Nc2cc(C(=O)NCCN3CCOCC3)ccc2Sc2ccc(Br)cc21	-1.0	0.5	-36.1*	-13.8	10.6
CCc1ccccc1NS(=O)(=O)c1ccc2c(c1)C(C)(C)C(=O)N2C	1.8	-0.2	-2.9	-5.3	3.1
Cc1oc2c(c(C)cc3oc(=O)c(CC(=O)NCCc4ccc(Cl)cc4)c(C)c32)c1C	-1.9	-0.1	-2.0	6.3	-0.8
O=C(NCc1cccs1)c1ccc(N2CCCC2=O)cc1	-1.4	1.0	4.8	-0.2	1.7
O=[N+]([O-])c1ccc2[nH]ncc2c1	3.6	0.7	-43.5*	-8.8	4.4
Cc1ccc(S(=O)(=O)NCc2ccc(C(=O)NC3CC3)cc2)cc1	-0.7	0.0	-6.4	-2.6	1.9
COc1ccc(OC)c(C(c2nnnn2Cc2ccccc2)N2CCC(C(N)=O)CC2)c1 (configuration not stated)	2.2	-1.2	-44.7*	-5.0	2.4
CC(C)N1CCN(S(=O)(=O)c2ccc3ccccc3c2)CC1	4.8	-0.6	-91.8*	-0.7	2.4
Cc1ccc(C)c(NC(=O)C(=O)NCCc2csc3nc(-c4ccccc4C)nn23)c1	10.2	0.9	64.2	4.9	7.0
COc1cc(C(=S)N2CCN(c3cccc(Cl)c3)CC2)ccc1O	1.9	-0.9	-31.0*	-2.8	4.4
O=C(CCN1C(=O)c2ccccc2Sc2ncccc21)Nc1ccc(F)cc1	7.0	-0.2	18.3	3.5	1.7
O=S(=O)(c1ccc2c(c1)OCCO2)C1CCN(S(=O)(=O)c2c(F)cccc2F)CC1	1.9	0.4	-1.2	-6.3	6.2
CCOC(=O)c1c(C)oc2ncnc(Nc3ccc(OC)c(OC)c3)c12	0.9	-0.6	7.5	-2.0	0.9
COc1ccccc1NC(=O)CSc1oc(-c2cccs2)nc1S(=O)(=O)c1ccccc1	-0.3	0.8	-16.4	1.1	5.1
Oc1c(C=C2N=c3ccccc3=N2)sc(=S)n1-c1ccc(F)cc1	17.5	0.1	9.1	3.1	2.8
CCCN1C(=O)S/C(=C/c2ccc(N3CCOCC3)o2)C1=O	5.4	-0.8	-21.4	10.8	103.2*
CS(=O)(=O)NN1C(=O)c2ccccc2NC1c1ccccc1O (configuration not stated)	-5.5	0.1	-13.2	-4.5	0.3
CC(C)(CO)NCc1c(OCc2ccc(Cl)cc2)ccc2ccccc12	-7.1	2.2	2.3	-17.6	35.2*
c1ccc(CCCCN2CCN=C2Nc2ccccc2)cc1	31.7*	0.2	3.5	1.4	5.3
SMILES	TRHR enhancer	TRHR ag	D1 antagonist	D1 potentiator	D1 ag
Cc1c(/C=N/NC(=O)C(NC(=O)c2ccc3c(c2)OCO3)C(C)C)c2ccccc2n1C (configuration not stated)	32.1*	5.9	-15.2	-0.1	-1.3
Clc1ccccc1Cn1nnc(-c2ccccc2)n1	1.8	-0.6	-35.0*	-11.9	17.6
CCc1ccc2oc(-c3cccc(NC(=O)c4ccc(N5CCC(C)CC5)c([N+](=O)[O-])c4)c3)nc2c1	0.8	-0.1	-4.2	-1.1	-1.0
CCOC(=O)c1cc(C#N)c(SC)nc1-c1ccccc1	-2.2	-0.3	-44.0*	-3.4	9.2
Cc1nc2sc(C(c3ccco3)N3CC(C)OC(C)C3)c(O)n2n1 (configuration not stated)	30.9*	-0.2	4.1	6.7	0.0
CC(Sc1nccn1C)C(=O)Nc1ccccc1C#N (configuration not stated)	0.5	0.6	-9.9	-0.7	-0.7
Cc1c(C)n(Cc2ccccc2)c2ccc(C(=O)NCc3ccco3)cc12	-3.7	-0.6	-70.3*	-7.7	6.8
CC(=O)c1ccc(S(=O)(=O)N2CCN(C(=O)CSc3ccc(C)c(C)c3)CC2)cc1	-2.5	-2.1	-34.0*	-8.0	10.5
COc1ccc(N(Cc2cccs2)C(=O)COc2cc(C)c(Cl)c(C)c2)cc1	2.5	2.7	-8.2	-0.5	17.6
CCOc1ccccc1Nc1ncnc2c1cnn2-c1ccccc1	-4.8	-1.4	-12.5	-10.2	0.0
Cc1ccc(S(=O)(=O)Nc2ccc(S(=O)(=O)Nc3nccs3)cc2)c([N+](=O)[O-])c1	58.0*	-0.2	14.6	-2.2	-0.8
CC(=O)c1cccc(Nc2cc(C)nc3ccc(C)cc23)c1	-1.2	0.5	-39.6*	-19.9	-0.9
COc1ccccc1-[n+]1c(C)cc(/C=C2\Sc3ccccc3N2C)cc1C	89.6*	60.8*	21.1	-0.6	41.8*
Cc1cccc(NC(=O)CSc2nc3n[nH]c(C)c3c(=N)n2-c2cccc(Cl)c2)c1	-5.3	0.1	-35.1*	-6.8	1.1
Cc1ccccc1CNS(=O)(=O)c1ccc2c(c1)OCCO2	11.2	-0.4	-32.4*	-9.6	20.4
CC(=O)N1c2ccc(S(=O)(=O)N3CCCC(C(=O)NCc4ccccc4Cl)C3)cc2CC1C (configuration not stated)	5.6	0.1	-10.8	-3.9	0.9
CC1(C)OC(C)(C)/C(=C\c2ccc(OCC(N)=O)cc2)C1=O	-7.0	0.1	-65.7*	0.7	3.8
c1ccc(SCCN2CCc3ccccc3C2)cc1	14.7	-1.3	-73.1*	-2.5	1.5
COc1ccc(C2/C=C\CN(S(=O)(=O)/C=C/c3ccccc3)CC(=O)N2Cc2ccc(F)cc2)cc1 (configuration not stated)	-1.8	-0.6	-35.5*	-4.5	16.3
COc1ccc(CCNCC(O)COc2c(C)cccc2C)cc1OC (configuration not stated)	1.1	0.8	-38.1*	-11.0	6.8
Cc1c(CCC(=O)NCCc2ccccc2)c(=O)oc2c(C)c(O)ccc12	6.9	-0.4	-8.7	-1.4	0.2
O=C(NCc1cccs1)c1ccc2c(c1)N(Cc1ccccc1Cl)C(=O)c1ccccc1S2	-12.4	0.6	7.2	5.5	2.9
Cc1ccc(CNC(=O)Cn2c3ncccc3c(=O)n2-c2ccc(C)cc2)cc1	-4.4	-0.5	-57.4*	-7.5	7.1

Bioassay records from PubChem BioAssay.
